Laboratory results taken from PubChem BioAssay AID624483 (NMMLSC, 2012).
The whole screen tested about 360,000 compounds, of which about 11,000 (3.1%) were called active. About 2% were inconclusive and are not listed. The sample holds actives, similar compounds and a random draw of the others, so the mix is not that of the screen. A number with no mark means an inactive call. No stated cut-off is given here; in the data, active means fluorescence intensity above about 16000; inconclusive means no clear call, values can overlap the other calls; inactive means below that.

Test: compound fluorescence in toxin protease inhibitor counterscreen, primary screen, artefact control for toxin protease inhibitor project, biochemical, multiplex microsphere, HTS (AID 624483)
Details: compound autofluorescence counterscreen, microsphere flow cytometry; active compounds read high

Row | SMILES | fluorescence intensity
1 | Cc1ccc(CNC(=O)CSc2nnc3c(n2)[nH]c2ccc(F)cc23)cc1 | 5580
2 | COc1cccc(N2CCN(C(=O)Nc3ccc4c(c3)NC(=O)CO4)CC2)c1 | 19600 (active)
3 | Cc1cc(C)n2nc(SCC(=O)NC(=O)NCc3ccco3)nc2n1 | 3150
4 | Cc1cccc(Nc2ccccc2C(=O)NCc2ccco2)c1C | 3190
5 | CC(OC(=O)CN1C(=O)C2CCCCC2C1=O)C(=O)Nc1ncc(Cl)cc1Cl (stereo not drawn) | 23500 (active)
6 | CS(=O)(=O)c1cccc(-c2ccc3nncn3c2)c1 | 3880
7 | Cc1ccc(C(NC(=O)C2CCN(CCOc3ccc(Cl)cc3Cl)CC2)c2ccccn2)cc1 (stereo not drawn) | 3690
8 | CCn1c(SCC(=O)NCC2CCCO2)nc2ccccc21 (stereo not drawn) | 4090
9 | Cc1ccc(C(=O)Nc2nnc(-c3ccncc3)s2)o1 | 20300 (active)
10 | Cc1cc(C)cc(NC(=O)COC(=O)c2cc(C)oc2C)c1 | 4090
11 | Nc1cc(N)nc(SCc2ccc(Cl)cc2)n1 | 4250
12 | Cc1ccccc1CSCC(=O)NC(=O)NC(C)(C)C | 11200
13 | COCCCNC(=O)c1ccc(-c2c(C)noc2C)c2ccoc12 | 3520
14 | CN(Cc1ccccc1F)c1cc2c(c3c1ccn3C)C1CCC2O1 (stereo not drawn) | 5510
15 | C=CCn1c(SCC(=O)NCc2ccccc2)nnc1-c1cc(Br)ccc1O | 20700 (active)
16 | O=C(NCCO)c1cccc(-c2cccc3nccn23)c1 | 3960
17 | CCOC(=O)c1ccc(COC(=O)CCc2nc(-c3ccccc3)c(-c3ccccc3)o2)cc1 | 16400 (active)
18 | COc1ccc(S(=O)(=O)Nc2c(C)n(C)n(-c3ccccc3)c2=O)cc1 | 16100 (active)
19 | COc1ccc(OC)c(Cc2nnc(CCC(=O)NC3CCCC3)o2)c1 | 2020
20 | Cc1c(NC(=O)c2cc(-c3ccc(Br)cc3)on2)c(=O)n(-c2ccccc2)n1C | 5870
21 | OC[C@@H]1CN(Cc2ccc(-c3ccccc3)cc2)C[C@H](n2cnc3c(NC4CCCC4)ncnc32)O1 | 3740
22 | CSc1ccc(/C=N/NC(=O)c2cccc(Cl)c2)cc1 | 2570
23 | COc1ccc(C(=O)NC(=S)N2CCCCC2c2cccnc2)cc1OC (stereo not drawn) | 4080
24 | CS(=O)(=O)N1CCN(C(=O)c2cc3ccccc3oc2=O)CC1 | 20900 (active)

Row | SMILES | fluorescence intensity
25 | CCn1nc(C)c(NC(=O)/C=C/c2ccc(OC)c(COc3ccc(Br)cc3)c2)c1C | 24100 (active)
26 | COc1ccc(NC(=O)CN(Cc2ccccc2)S(C)(=O)=O)cc1OC | 2130
27 | Cc1ccc([C@H]2N[C@]3(CCCN(CC4CCCCC4)C3=O)[C@H]3C(=O)N(Cc4ccccc4)C(=O)[C@@H]23)cc1 | 3930
28 | COCCCNc1ccn2nc(-c3ccc(CC(C)C)cc3)cc2n1 | 3740
29 | CCc1nc2ccc(C(=O)NC3CCN(Cc4ccccc4)CC3)cn2c1N(C)CCN1CCOCC1 | 3530
30 | CCOC(=O)[C@]12CCC=C1N(Cc1ccco1)C(=O)[C@H](CC(=O)NCc1cccc(C(F)(F)F)c1)C2 | 4290
31 | COC(=O)c1ccc(CN2C(=O)C(Cc3ccccc3)ON=C2c2ncccc2C)o1 (stereo not drawn) | 4970
32 | O=C(c1cc(C2CCCCN2S(=O)(=O)c2ccccc2)on1)N1CCOCC1 (stereo not drawn) | 3020
33 | Cc1ccc(NS(=O)(=O)c2ccc(-c3coc(C)n3)cc2)c(C)c1 | 5350
34 | Cc1nc(Nc2ccc(S(=O)(=O)N3CCCC3)cc2)c2nnn(Cc3ccccc3)c2n1 | 2010
35 | O=C(O)c1ccccc1-c1cccc2nncn12 | 3820
36 | CC(=O)Nc1cccc(-c2cc3nc(NCc4cccnc4)n(C)c(=O)c3s2)c1 | 3710
37 | CNN/C(N=Cc1ccc([N+](=O)[O-])s1)=N\S(=O)(=O)c1cc(C)c(Cl)cc1SCc1ccccc1 | 3540
38 | CC1(C(=O)NS(=O)(=O)c2ccccc2)CCN1C(=O)C1CCCCC1 (stereo not drawn) | 3660
39 | CC1(C(=O)O)CCCN(C(=O)/C=C/c2ccccc2)C1 (stereo not drawn) | 3760
40 | COc1ccc2c(c1)C(C)=CC(C)(C)N2C(=O)CNCc1ccc2c(c1)OCO2 | 21400 (active)
41 | COc1ncnc2c1ncn2CCCNCCN1CCOCC1 | 3370
42 | C=CCn1c(SCC(=O)NC(=O)Cc2ccccc2)nc2ccccc2c1=O | 8750
43 | CCOc1cc(-c2cc(-c3ccc(OC)cc3)nc(N)c2C#N)ccc1O | 24300 (active)
44 | O=C(CN1CCN(c2ccccn2)CC1)NC1CCCCC1 | 5140
45 | CC(=O)c1cccc(-c2cnc3c(NC=O)cc(-c4cccc(C(=O)N(C)C)c4)cn23)c1 | 4000
46 | CC1(C)OC(=O)C2=C(C[C@@H](C3CC3)O[C@H]2CCc2cccc(Cl)c2)O1 | 6150
47 | CC(C)C[C@H]1CN([C@@H](Cc2ccccc2)CN2CCC[C@@H]2CN2C(=O)C(=O)NC[C@@H]2Cc2ccc(O)cc2)C(=O)C(=O)N1CCc1ccccc1 | 5350
48 | CC1(C(=O)NS(=O)(=O)c2cccc(F)c2)CCN1C(=O)c1cccc2ccccc12 (stereo not drawn) | 2920
